Compound activity: PubChem BioAssay, several laboratories
Only some compounds are listed: those with a hit (about 4.2% of all), similar ones and a draw of the others.
GDH-TPI inh = counter-screen for M. tuberculosis FBA inhibitors: GDH-TPI coupled enzymes; GDH-TPI coupled enzyme counterscreen, NADH absorbance; inhibition, % at 4.8 µM; 1.2% of 360,000 active; AID 588335; in the data active means inhibition above about 30%;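 further: 0% = DMSO wells and 100% = wells lacking the enzyme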
PrPC surface inh = inhibitors of human cell surface prion protein PrPC; 0.43% of 370,000 active; TR-FRET read-out; P04156; inhibition, % at 13.8 µM; in the data active means inhibition above about 24%; further: 0% = median of the test wells and 100% = reference compound wells
Mtb FBA inh = inhibits M. tuberculosis FBA enzyme; AID 588726; purified M. tuberculosis FBA, fluorescence read-out; inhibition, % at 1 µM; 2.3% of 360,000 active; in the data active means inhibition above about 27%;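 further: 0% = vehicle and 100% = reference inhibitor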
RecA intein inh = inhibitors of M. tuberculosis RecA intein splicing; P9WHJ3; inhibition, % (no concentration beside the values); 0.75% of 290,000 active; cell-free RecA intein splicing, fluorescence; AID 2221; in the data active means inhibition above about 30%;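 further: 0% = vehicle wells and 100% = reference inhibitor control wells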
Target sequence (P9WHJ3 whole entry, looked up): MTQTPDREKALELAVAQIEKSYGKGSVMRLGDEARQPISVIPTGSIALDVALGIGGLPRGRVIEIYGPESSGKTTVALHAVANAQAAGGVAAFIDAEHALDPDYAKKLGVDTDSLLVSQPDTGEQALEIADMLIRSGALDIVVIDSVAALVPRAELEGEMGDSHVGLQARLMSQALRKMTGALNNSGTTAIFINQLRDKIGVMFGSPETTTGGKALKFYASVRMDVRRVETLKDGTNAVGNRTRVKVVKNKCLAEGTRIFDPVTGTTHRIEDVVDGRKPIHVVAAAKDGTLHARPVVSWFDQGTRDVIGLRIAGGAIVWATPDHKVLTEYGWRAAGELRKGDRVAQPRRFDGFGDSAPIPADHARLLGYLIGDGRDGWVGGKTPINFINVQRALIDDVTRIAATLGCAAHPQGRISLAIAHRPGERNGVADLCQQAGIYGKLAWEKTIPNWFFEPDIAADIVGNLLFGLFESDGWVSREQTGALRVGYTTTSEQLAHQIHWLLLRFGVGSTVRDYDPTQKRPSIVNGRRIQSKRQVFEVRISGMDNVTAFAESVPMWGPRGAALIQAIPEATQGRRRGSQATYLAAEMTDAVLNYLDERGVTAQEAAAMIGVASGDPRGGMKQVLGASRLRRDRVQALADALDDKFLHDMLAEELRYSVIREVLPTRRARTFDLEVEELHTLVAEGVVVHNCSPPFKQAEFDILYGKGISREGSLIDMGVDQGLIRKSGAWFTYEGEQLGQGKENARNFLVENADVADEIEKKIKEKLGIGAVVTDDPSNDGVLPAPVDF
BJeLR viability = kills HRASV12-expressing BJeLR cells; inhibition, % (concentration not given with the values); BJeLR (HRASV12) viability, CellTiter-Glo ATP luminescence, 48 h; 0.17% of 300,000 active; in the data active means inhibition above about 50%
The depositor's hits bear a star.

CCOc1cc(S(=O)(=O)N2CCN(S(=O)(=O)CC)CC2)c(OCC)cc1-n1cnnn1 was read as GDH-TPI inh 1.2, PrPC surface inh 6.4, Mtb FBA inh 9.2, RecA intein inh 0.3 and BJeLR viability -6.6.
`O=c1c2oc3ccccc3c2[nH]c(=S)n1-c1ccc(F)cc1` gave GDH-TPI inh 33.3*, PrPC surface inh 19.2, Mtb FBA inh 3.2, RecA intein inh -0.3 and BJeLR viability 5.5.
Screening CCOC(=O)C(/C=C(\C#N)C(=O)OCC)=C(/N)N1CCN(c2ccccc2)CC1 returned GDH-TPI inh 36.2*, PrPC surface inh 1.7, Mtb FBA inh 0.1, RecA intein inh -2.7 and BJeLR viability 13.1.
COP(=O)(O)C(C)NC(=O)OCc1ccccc1 (stereo not given) was read as PrPC surface inh 9.3.
Cc1c(Cl)cccc1NC(=O)CC1NCCNC1=O (stereo not given) was read as GDH-TPI inh -8.9, PrPC surface inh -2.7, Mtb FBA inh active, RecA intein inh -0.5 and BJeLR viability 2.4.
`O=C(c1cc(-c2cccc(Cl)c2)nc2ccccc12)N1CCN(c2ccccn2)CC1` gave GDH-TPI inh 2.1, PrPC surface inh -0.2, Mtb FBA inh -0.6, RecA intein inh 13.7 and BJeLR viability -3.4.
For CC(C)c1cc(C(=O)N(C2CCCCC2)C2CCCCC2)no1 the results were PrPC surface inh -2.4.
Screening COC(=O)[C@H](CC(C)C)N1Cc2nnn(Cc3ccccc3)c2-c2cc(F)ccc2S1(=O)=O returned PrPC surface inh 7.8.
Screening O=C(O)c1cccc(Cn2c(Cl)c(/C=N/NC(=O)c3ccco3)sc2=O)c1 returned GDH-TPI inh 46.5*, PrPC surface inh 0.9, Mtb FBA inh -1.7, RecA intein inh 2.5 and BJeLR viability 1.1.
For CC(NC(=O)OC(C)(C)C)C(=O)Oc1cc2oc(=O)cc(-c3ccccc3)c2cc1Cl (stereo not given) the results were GDH-TPI inh 20.0, Mtb FBA inh 42.9*, RecA intein inh -69.9 and BJeLR viability 11.1.
O=c1cc(-c2ccccc2)nc2n1Cc1ccccc1-2 was read as GDH-TPI inh 0.0, PrPC surface inh 2.1, Mtb FBA inh -2.6, RecA intein inh 0.0 and BJeLR viability 7.0.
OCCCN=c1cc(-c2ccccc2)oc2ccc(Cl)cc12 was read as GDH-TPI inh 48.6*, PrPC surface inh -34.3, Mtb FBA inh 0.1, RecA intein inh 0.5 and BJeLR viability 14.9.
Nc1ccc(-c2nc3ccccc3[nH]2)cc1 was read as GDH-TPI inh 22.6, PrPC surface inh -0.1, Mtb FBA inh 117.3* and BJeLR viability 7.6.
COc1ccc(OC)c(S(=O)(=O)N2CCCC(C(=O)Nc3c(C)n(C)n(-c4ccccc4)c3=O)C2)c1 (stereo not given) was read as PrPC surface inh 5.6.
For CCOC(=O)c1ccc(Nc2ncnc3ccccc23)cc1 the results were GDH-TPI inh 57.3*, PrPC surface inh 11.0, Mtb FBA inh 1.7, RecA intein inh 1.0 and BJeLR viability 10.3.
`NC(=O)c1ncn([C@@H]2O[C@H](C(=O)N[C@H](Cc3c[nH]c4ccccc34)C(=O)N3CCN(C(=O)N4CCOCC4)CC3)[C@@H](O)[C@H]2O)n1` gave PrPC surface inh -2.3.
`COC(=O)[C@@H]1C[C@@]2(c3ccccc3)c3ccccc3N(S(=O)(=O)c3ccccc3)[C@H]2N1C(=O)CNC1CCCCC1` gave PrPC surface inh -16.4.
Screening O=C(NCCN1CCOCC1)c1ccc2c(c1)N(Cc1ccccc1)CCS2 returned GDH-TPI inh 8.9, PrPC surface inh 1.6, Mtb FBA inh 118.2*, RecA intein inh -10.1 and BJeLR viability -3.6.
For O=C(N/N=C/c1sc(=O)n(-c2ccccc2)c1Cl)c1ccncc1 the results were GDH-TPI inh 35.9*, PrPC surface inh -17.7, Mtb FBA inh -2.6, RecA intein inh 20.4 and BJeLR viability -2.2.
`Cc1coc2c(C)c3oc(=O)c(CCC(=O)NCCCN4CCCC4=O)c(C)c3cc12` gave GDH-TPI inh 6.2, PrPC surface inh -2.3, Mtb FBA inh 9.5 and BJeLR viability -3.6.
Screening CCOc1cc(/C=N/NC(=O)N/N=C/c2ccc(O)c(OCC)c2)ccc1O returned PrPC surface inh -10.2, RecA intein inh -1.1 and BJeLR viability 5.6.
For Cc1cc(Br)c2nc(-c3cccc(Br)c3)c(Cc3cccc(Cl)c3)n2c1 the results were PrPC surface inh 8.3.
